# Measurements as given in PubChem BioAssay (EPA / NIEHS).
# Results filed as inconclusive are left out. Calls of active or inactive are those of the source. Rule for the calls: active = hit-call score of the fitted dose curve at least 0.9, where 1 is the maximum; inconclusive = response in the unintended direction; inactive = score below 0.9.
# Tests used:
# [1] = biological target: bovine Estrogen Receptor (ER), ESR1 (gene 407238) (UniProt P49884); assay: NVS_NR_bER: NovaScreen (NVS) Nuclear Receptor Binding Assay for bovine Estrogen Receptor (ER) (AID 2283345);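 note: actives lower the bound radioligand count which means they displace the ER ligand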
# bovine Estrogen Receptor (ER), ESR1 (gene 407238), sequence (P49884 whole entry, looked up): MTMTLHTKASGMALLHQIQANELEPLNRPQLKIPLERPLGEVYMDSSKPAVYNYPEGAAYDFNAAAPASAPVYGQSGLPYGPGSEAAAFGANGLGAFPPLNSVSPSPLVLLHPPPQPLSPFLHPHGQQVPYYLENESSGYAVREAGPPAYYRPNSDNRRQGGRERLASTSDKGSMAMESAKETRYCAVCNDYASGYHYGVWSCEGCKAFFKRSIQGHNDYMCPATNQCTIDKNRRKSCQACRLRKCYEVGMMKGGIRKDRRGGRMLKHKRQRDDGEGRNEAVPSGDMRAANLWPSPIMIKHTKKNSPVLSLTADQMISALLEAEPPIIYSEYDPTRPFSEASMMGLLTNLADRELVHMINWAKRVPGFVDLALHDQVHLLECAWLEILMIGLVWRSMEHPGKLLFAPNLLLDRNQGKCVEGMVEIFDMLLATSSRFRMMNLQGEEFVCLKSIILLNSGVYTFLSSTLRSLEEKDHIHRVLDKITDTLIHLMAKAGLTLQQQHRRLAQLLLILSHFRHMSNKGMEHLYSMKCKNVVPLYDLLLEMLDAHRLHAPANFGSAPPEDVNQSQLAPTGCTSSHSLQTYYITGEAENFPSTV
# How it was run: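 Scintillation counting of displaced radioligand gave the readout; bovine uterine membrane extract supplied the receptor. Measured 18 h post-dose, normalized to DMSO baseline. Single 25 uM duplicate screen preceded concentration-response follow-up.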
# [2] = biological target: Estrogen receptor (Homo sapiens) (UniProt P03372); assay: NVS_NR_hER: NovaScreen (NVS) Nuclear Receptor Binding Assay for human Estrogen Receptor (ER) (AID 2283348)
# Estrogen receptor (Homo sapiens), sequence (P03372 whole entry, looked up, the tested form may be a part): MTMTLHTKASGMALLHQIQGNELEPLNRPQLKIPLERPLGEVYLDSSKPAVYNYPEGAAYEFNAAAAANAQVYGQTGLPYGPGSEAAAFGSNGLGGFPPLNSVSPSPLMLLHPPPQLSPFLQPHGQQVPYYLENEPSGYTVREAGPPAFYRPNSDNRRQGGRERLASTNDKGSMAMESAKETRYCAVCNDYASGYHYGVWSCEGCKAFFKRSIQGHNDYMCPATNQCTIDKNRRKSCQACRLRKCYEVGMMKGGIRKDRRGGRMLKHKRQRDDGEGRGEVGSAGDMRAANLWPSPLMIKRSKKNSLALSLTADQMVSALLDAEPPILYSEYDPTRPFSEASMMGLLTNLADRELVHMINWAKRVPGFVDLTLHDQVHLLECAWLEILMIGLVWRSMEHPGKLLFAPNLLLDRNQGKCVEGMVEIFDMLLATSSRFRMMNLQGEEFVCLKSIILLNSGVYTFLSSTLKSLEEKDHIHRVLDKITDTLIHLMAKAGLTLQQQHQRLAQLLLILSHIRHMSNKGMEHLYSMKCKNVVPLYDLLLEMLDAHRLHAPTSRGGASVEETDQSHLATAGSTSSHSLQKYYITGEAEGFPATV
# How it was run: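 Cell-free radioligand binding with protein extracted from MCF7 cells; scintillation counting 18 hours after dosing. Loss of signal versus DMSO baseline read as displacement; primary single-concentration screen at 25 uM in duplicate, actives retested in concentration series.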
# [3] = biological target: Estrogen receptor (Homo sapiens) (UniProt P03372); assay: OT_ER_ERaERa_1440: Odyssey Thera (OT) 24-hour HEK293T Protein-Complementation Assay for Estrogen Receptor-alpha/-alpha Homodimer (AID 2283349);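 note: hits raise fluorescence above DMSO for agonists and antagonists alike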
# How it was run: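 Readout is the rise in mean fluorescence from reporter fragment complementation when ERα LBD (aa 310-547) units dimerize in HEK293T cells. Measured 24 h after dosing and analysed as increase over DMSO control.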
# [4] = biological target: Estrogen receptor (Homo sapiens) (UniProt P03372); assay: OT_ER_ERaERa_0480: Odyssey Thera (OT) 8-hour HEK293T Protein-Complementation Assay for Estrogen Receptor-alpha/-alpha Homodimer (AID 2283351);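 note: rise in fluorescence from reassembled reporter fragments on ERα LBD homodimer in nucleus or whole cell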
# How it was run: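 The readout is complementation of fragments fused to the human ER alpha ligand-binding domain (aa 310-547), stably expressed in HEK293T cells. After 8 h of exposure, the increase in nuclear/cytoplasmic fluorescence was measured by laser scanning cytometry and fitted relative to DMSO.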
# [5] = biological target: Estrogen receptor (Homo sapiens) + Estrogen receptor beta (Homo sapiens) (UniProt P03372+Q92731); assay: OT_ER_ERaERb_0480: Odyssey Thera (OT) 8-hour HEK293T Protein-Complementation Assay for Estrogen Receptor-alpha/-beta Heterodimer (AID 2283352)
# Estrogen receptor (Homo sapiens) + Estrogen receptor beta (Homo sapiens), sequence (P03372 whole entry, looked up, the tested form may be a part): as above
# Estrogen receptor (Homo sapiens) + Estrogen receptor beta (Homo sapiens), sequence (Q92731 whole entry, looked up, the tested form may be a part): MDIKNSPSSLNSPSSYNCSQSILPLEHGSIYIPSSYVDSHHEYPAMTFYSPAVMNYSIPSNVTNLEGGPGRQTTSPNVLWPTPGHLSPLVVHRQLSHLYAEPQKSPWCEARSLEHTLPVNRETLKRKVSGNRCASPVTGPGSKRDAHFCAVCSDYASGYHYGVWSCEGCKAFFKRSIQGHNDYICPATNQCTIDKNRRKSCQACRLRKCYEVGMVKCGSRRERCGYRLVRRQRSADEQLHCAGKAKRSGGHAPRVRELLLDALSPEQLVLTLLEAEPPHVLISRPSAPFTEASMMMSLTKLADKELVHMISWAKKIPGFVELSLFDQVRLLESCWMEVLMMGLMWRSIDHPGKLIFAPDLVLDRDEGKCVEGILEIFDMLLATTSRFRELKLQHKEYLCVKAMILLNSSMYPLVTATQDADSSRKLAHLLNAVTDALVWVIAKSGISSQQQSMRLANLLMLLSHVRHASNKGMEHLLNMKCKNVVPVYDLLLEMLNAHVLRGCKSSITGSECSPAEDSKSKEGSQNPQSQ
# How it was run: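 Fluorescence intensity readout from a protein-fragment complementation reporter in HEK293T; ER-alpha/ER-beta LBD heterodimer. Dosing 8 h. Gain-of-signal fit relative to DMSO negative control; laser scanning cytometry of whole-well cell population.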
smiles,measurement,setting,value
C=CC(=O)OCCOC(=O)C=C,outcome,[1],inactive
same,outcome,[2],inactive
O=C(O)CCCC[C@@H]1SC[C@@H]2NC(=O)N[C@@H]21,outcome,[2],inactive
same,outcome,[3],inactive
same,outcome,[4],inactive
same,outcome,[5],inactive
CCC(Cc1ccccc1)(C(=O)c1ccc(N2CCOCC2)cc1)N(C)C (centres undefined),outcome,[2],inactive
CC(=O)OC(C)C,outcome,[1],inactive
same,outcome,[2],inactive
same,outcome,[3],inactive
same,outcome,[4],inactive
CCC(C)OC(=O)c1ccc(O)cc1 (centres undefined),AC50,[1],9.45 µM (active)
same,AC50,[2],0.603 µM (active)
O=C(O)CCCCCCCCCC(=O)O,outcome,[2],inactive
CCCCCCCC/C=C\CCCCCCCC(=O)O,outcome,[3],inactive
same,outcome,[4],inactive
CCCCCCCCO[C@@H]1O[C@H](CO)[C@@H](O)[C@H](O)[C@H]1O,outcome,[3],inactive
same,outcome,[4],inactive
NC(CO)(CO)CO,outcome,[1],inactive
same,outcome,[2],inactive
same,outcome,[3],inactive
same,outcome,[4],inactive
CC(=O)[C@H]1[C@H](C#N)C[C@H]2[C@@H]3CC=C4C[C@@H](O)CC[C@]4(C)[C@H]3CC[C@@]21C,outcome,[1],inactive
same,outcome,[2],inactive
same,outcome,[3],inactive
same,outcome,[4],inactive
same,outcome,[5],inactive
CC(C)(C)C(=O)CCc1ccc(Cl)cc1,outcome,[2],inactive
O=S1(=O)OC(c2ccc(O)cc2)(c2ccc(O)cc2)c2ccccc21,outcome,[1],inactive
same,AC50,[2],13.2 µM (active)
same,outcome,[3],inactive
same,outcome,[4],inactive
same,outcome,[5],inactive
O=C(C(Cl)Cl)N1CCOC12CCCCC2,outcome,[3],inactive
same,outcome,[4],inactive
Nc1ccc(Oc2ccc(N)c(N)c2)cc1,outcome,[1],inactive
same,outcome,[2],inactive
O=C(c1ccccc1)c1ccc(O)c(O)c1O,outcome,[1],inactive
same,outcome,[2],inactive
